Potency and affinity values are given separately. The source made the active and inactive calls.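 Rule for the calls: active = Blocks human M5 receptor in a calcium assay, with half-maximal inhibiting concentration under 10 µM; inactive = the rest.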
Each compound was assayed against Muscarinic acetylcholine receptor M5 (Homo sapiens) (UniProt P08912) (assay: M5 muscarinic receptor antagonist potency, dose response, cell-based, CHO-K1 hM5, Fluo-4 calcium flux, ACh EC80 (AID 743110)). Conditions: series mostly up to 30 µM.
Muscarinic acetylcholine receptor M5 (Homo sapiens), sequence (P08912 whole entry, looked up): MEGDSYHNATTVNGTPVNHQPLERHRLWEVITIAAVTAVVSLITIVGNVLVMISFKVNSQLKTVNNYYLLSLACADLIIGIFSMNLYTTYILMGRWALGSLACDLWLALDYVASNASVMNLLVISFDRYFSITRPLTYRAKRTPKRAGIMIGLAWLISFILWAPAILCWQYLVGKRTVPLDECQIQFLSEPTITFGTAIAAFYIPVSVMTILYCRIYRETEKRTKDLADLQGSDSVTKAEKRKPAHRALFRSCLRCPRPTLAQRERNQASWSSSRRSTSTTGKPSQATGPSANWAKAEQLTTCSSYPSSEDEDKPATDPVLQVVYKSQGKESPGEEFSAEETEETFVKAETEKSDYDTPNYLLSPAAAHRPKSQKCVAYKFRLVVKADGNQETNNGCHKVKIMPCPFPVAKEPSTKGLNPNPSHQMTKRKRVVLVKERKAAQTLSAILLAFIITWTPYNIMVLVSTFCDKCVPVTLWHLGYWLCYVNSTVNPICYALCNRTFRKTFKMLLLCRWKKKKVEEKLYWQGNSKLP
In the case of `CC(c1ccccn1)N(C)C(=O)c1cc(COc2cccc(Br)c2)on1` (stereo not given), the outcome was “inactive”. In the case of `CC(=O)c1cccc(OCc2cccc(C(=O)N(C)C(C)c3ccccn3)c2)c1` (stereo not given), the outcome was “inactive”. `CC(=O)c1cccc(OCc2cc(C(=O)NC(C)c3ccccn3)no2)c1` (stereo not given) was tested, and the outcome was “inactive”. With `CC(=O)c1cccc(OCc2ccc(C(=O)N(C)C(C)c3ccccn3)cc2)c1` (stereo not given) the outcome was “inactive”. For `CC(=O)c1cccc(N(Cc2cc(C(=O)N(C)C(C)c3ccccn3)no2)C(=O)c2ccccc2)c1` (stereo not given), the outcome was “inactive”.

— PubChem BioAssay AID743110 (Vanderbilt Specialized Chemistry Center, 2013)
